A short description of experiment [1]: antimalarial activity against Dd2 strain (AID 2302;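 active = growth inhibition above 50% at the single 2 µM test dose, taken to imply half-maximal potency below 2 µM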;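 also: 0% = DMSO untreated growth and 100% = chloroquine plus artemisinin killed control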). To be noted: P. falciparum Dd2 in RBCs, LDH growth readout, 72 h; at 2 µM; hits give high values.
Experiment [2] can be described thus: human hepatoma cell viability loss – ATP luminescence, cytotoxicity control for P. falciparum antimalarial project, primary screen (AID 2303;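 active = inhibition above 50%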;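 also: 0% = DMSO wells and 100% = digitonin-killed cells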). To be noted: HepG2 viability, 24-48 h, at 10 µM, hits give high values.
Experiment [3] has as its target L-lactate dehydrogenase (Plasmodium falciparum (isolate CDC / Honduras)) (UniProt Q27743). The experiment in a line: PfLDH activity inhibition – cell lysate, 3D7 strain, counter-screen for P. falciparum growth inhibition project (AID 2304).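 Also: 0% = vehicle and 100% = reference inhibitor.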 As to conditions: P. falciparum 3D7 crude extract, LDH APAD/NBT absorbance; at 2 µM; hits give high values.
The nature of experiment [4]: inhibition of 3D7 malaria parasite growth – strain 3D7 (AID 2306).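 Also: 0% = DMSO wells and 100% = chloroquine plus artemisinin control wells.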 As to conditions: P. falciparum 3D7 erythrocytic growth, LDH absorbance, 72 h; at 2 µM; hits give high values.
For experiment [5], the target named is Calcium-dependent protein kinase 1 (Plasmodium falciparum (isolate 3D7)) (UniProt P62344). The experiment is described as follows: PfCDPK1 kinase inhibitors, biochemical, TCAMS library (AID 1159585; cut-off not given, nearly all actives have IC50 up to about 0.98 µM;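 also: inhibitors leave more ATP so luminescence rises with inhibition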). To be noted: recombinant PfCDPK1, Kinase-Glo ATP depletion luminescence.
Calcium-dependent protein kinase 1 (Plasmodium falciparum (isolate 3D7)), sequence (P62344 whole entry, looked up): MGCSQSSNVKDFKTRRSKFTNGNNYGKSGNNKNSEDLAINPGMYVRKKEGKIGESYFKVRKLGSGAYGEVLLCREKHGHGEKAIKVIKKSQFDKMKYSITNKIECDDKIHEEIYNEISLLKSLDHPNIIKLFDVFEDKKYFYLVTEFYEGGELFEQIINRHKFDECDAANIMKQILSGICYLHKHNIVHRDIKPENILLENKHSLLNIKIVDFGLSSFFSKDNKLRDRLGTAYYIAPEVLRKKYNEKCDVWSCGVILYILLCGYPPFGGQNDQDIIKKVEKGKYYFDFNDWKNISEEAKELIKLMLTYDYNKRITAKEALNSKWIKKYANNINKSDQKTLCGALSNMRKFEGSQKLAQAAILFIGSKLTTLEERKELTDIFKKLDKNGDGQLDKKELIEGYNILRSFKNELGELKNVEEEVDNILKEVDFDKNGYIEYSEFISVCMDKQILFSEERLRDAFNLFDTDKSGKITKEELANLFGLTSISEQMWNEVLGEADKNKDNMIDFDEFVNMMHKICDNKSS
For experiment [6], the target named is Plasmodium falciparum protein kinase 6 (PK6, PF3D7_1337100) (UniProt Q8IDW1). The experiment in a line: PfPK6 kinase inhibitors, biochemical, TCAMS library (AID 1159586). As to conditions: recombinant PfPK6, Kinase-Glo ATP depletion luminescence.
Plasmodium falciparum protein kinase 6 (PK6, PF3D7_1337100), sequence (Q8IDW1 1-305): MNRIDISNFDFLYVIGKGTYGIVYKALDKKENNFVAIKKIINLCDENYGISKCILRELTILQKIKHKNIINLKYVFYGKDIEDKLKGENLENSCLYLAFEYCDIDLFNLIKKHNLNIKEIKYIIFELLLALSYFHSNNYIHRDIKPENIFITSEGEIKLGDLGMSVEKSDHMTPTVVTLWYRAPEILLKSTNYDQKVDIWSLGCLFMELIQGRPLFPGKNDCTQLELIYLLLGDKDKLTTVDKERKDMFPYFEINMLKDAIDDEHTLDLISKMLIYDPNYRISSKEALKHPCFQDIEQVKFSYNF
In experiment [7] the target is Protein kinase 7 (PK7), Plasmodium falciparum 3D7 (PF3D7_0213400) (UniProt Q7YTF7). The experiment is described as follows: inhibition of Plasmodium PK7 catalytic activity – biochemical, TCAMS antimalarial set, Kinase-Glo luminescence (AID 1159587). As to conditions: recombinant PfPK7, Kinase-Glo ATP depletion luminescence.
Protein kinase 7 (PK7), Plasmodium falciparum 3D7 (PF3D7_0213400), sequence (Q7YTF7 1-343): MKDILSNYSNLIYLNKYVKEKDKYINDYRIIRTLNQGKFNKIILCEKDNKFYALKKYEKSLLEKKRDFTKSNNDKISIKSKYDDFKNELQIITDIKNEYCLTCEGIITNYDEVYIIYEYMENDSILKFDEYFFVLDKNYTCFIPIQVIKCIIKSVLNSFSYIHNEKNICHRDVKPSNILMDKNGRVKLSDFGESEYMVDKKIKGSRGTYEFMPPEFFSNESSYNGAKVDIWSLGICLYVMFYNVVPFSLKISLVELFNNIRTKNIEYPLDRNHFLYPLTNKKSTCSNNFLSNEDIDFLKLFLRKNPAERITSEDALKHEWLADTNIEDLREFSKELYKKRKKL
Experiment [8] deals with Calcium-dependent protein kinase 4 (Plasmodium falciparum (isolate 3D7)) (UniProt Q8IBS5). The experiment is described as follows: PfCDPK4 kinase inhibitors, biochemical, TCAMS library (AID 1159588; cut-off not given, nearly all actives have IC50 up to about 0.91 µM). To be noted: recombinant PfCDPK4, Kinase-Glo ATP depletion luminescence.
Calcium-dependent protein kinase 4 (Plasmodium falciparum (isolate 3D7)), sequence (Q8IBS5 whole entry, looked up): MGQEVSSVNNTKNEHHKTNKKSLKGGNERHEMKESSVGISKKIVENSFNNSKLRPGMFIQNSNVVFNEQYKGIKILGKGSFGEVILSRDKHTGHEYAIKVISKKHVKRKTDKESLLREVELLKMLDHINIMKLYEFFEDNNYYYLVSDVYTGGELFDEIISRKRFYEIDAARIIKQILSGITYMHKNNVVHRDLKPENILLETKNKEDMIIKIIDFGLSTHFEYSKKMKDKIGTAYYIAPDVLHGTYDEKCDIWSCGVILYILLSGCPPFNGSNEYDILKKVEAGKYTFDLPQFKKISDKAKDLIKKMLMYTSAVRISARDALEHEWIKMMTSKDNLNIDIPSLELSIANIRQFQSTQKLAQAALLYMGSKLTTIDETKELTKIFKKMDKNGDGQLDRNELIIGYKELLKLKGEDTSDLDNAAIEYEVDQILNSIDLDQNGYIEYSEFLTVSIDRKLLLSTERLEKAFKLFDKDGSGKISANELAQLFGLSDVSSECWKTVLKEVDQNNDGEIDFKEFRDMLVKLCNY

Values without a mark were called inactive. For some of these results: Potency and affinity values are given separately. Activity calls are given as the source filed them. Unless noted, no rule for the calls is given here.

L-lactate dehydrogenase (Plasmodium falciparum (isolate CDC / Honduras)), sequence (Q27743 whole entry, looked up): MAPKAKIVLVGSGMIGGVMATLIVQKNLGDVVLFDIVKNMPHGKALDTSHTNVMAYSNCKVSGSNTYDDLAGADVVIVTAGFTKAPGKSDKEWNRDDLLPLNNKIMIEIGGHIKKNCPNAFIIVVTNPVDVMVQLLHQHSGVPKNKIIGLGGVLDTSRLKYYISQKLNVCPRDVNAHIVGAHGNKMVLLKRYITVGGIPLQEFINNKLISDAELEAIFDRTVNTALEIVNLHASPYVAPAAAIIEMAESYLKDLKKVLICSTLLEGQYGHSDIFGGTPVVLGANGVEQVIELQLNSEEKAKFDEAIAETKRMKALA

For the compound `O=C1OC(c2ccccc2)(c2ccccc2)CN1CC1CCN(Cc2ccc(O)c(Cl)c2)CC1`, the growth inhibition is 90% (active) in experiment [1] and 98% (active) in experiment [4]. Moreover, the inhibition in experiment [2] was 26%; in experiment [3], -1%. The outcome in experiment [5], in experiment [6], in experiment [7] and in experiment [8] was inactive.
Regarding `CC1(C)CC(=O)c2c(O)cc(OCc3ccncc3)cc2O1`, the results for the growth inhibition in experiment [1] and in experiment [4] were 47% and 92% (active), respectively. Besides, the inhibition is 80% (active) in experiment [2] and -1% in experiment [3]. In addition, the result in experiment [5], in experiment [6], in experiment [7] and in experiment [8] was inactive.
For `Cc1ccc(NC(=O)c2ccc3ncccc3c2)cc1OC1CCN(CCC(C)C)C1` (stereo not given), the growth inhibition was 62% (active) in experiment [1] and 98% (active) in experiment [4]. Also, the inhibition was 5% in experiment [2] and -4% in experiment [3]. Also, the outcome in experiment [5], in experiment [6], in experiment [7] and in experiment [8] was inactive.
Regarding `CCc1ccc(CN2CCCCC(NC(=O)c3cc(-c4ccccc4F)cs3)C2)cc1` (stereo not given), the growth inhibition in experiment [1] was 12%; in experiment [4], 87% (active). Moreover, the inhibition in experiment [2] was 25%; in experiment [3] it was -4%. For the same compound, the outcome in experiment [5], in experiment [6], in experiment [7] and in experiment [8] was inactive.
Turning to `Cc1nnc2c(NC(=O)/C=C/c3ccc(OC(F)(F)F)cc3)cc3cc(Cl)ccc3n12`, the growth inhibition in experiment [1] was 99% (active); in experiment [4], 94% (active). In addition, the inhibition is 19% in experiment [2] and 4% in experiment [3]. For the same compound, the outcome in experiment [5], in experiment [6], in experiment [7] and in experiment [8] was inactive.
On to `Cc1cc2nc(-c3ccc(/C=C/C(=O)NC4CCCCC4)cc3)[nH]c2cc1C`, for which the growth inhibition is 10% in experiment [1] and 93% (active) in experiment [4]. For the same compound, the inhibition was 9% in experiment [2] and 2% in experiment [3]. In addition, the outcome in experiment [5], in experiment [6], in experiment [7] and in experiment [8] was inactive.
Regarding `COc1cc(F)c2ncc(Cl)c([C@@H](O)CN3CCC(NCc4ccc5c(n4)NC(=O)CO5)CC3)c2c1`, the growth inhibition in experiment [1] was 100% (active); in experiment [4] it was 101% (active). Also, the figures for the inhibition in experiment [2] and in experiment [3] were 12% and 1%, respectively. The outcome in experiment [5], in experiment [6], in experiment [7] and in experiment [8] was inactive.
As for `O=C(Nc1cccc(-c2ccc(CN3CCNCC3)cc2)c1)c1cccc(Cl)c1`, the growth inhibition was 4% in experiment [1] and 92% (active) in experiment [4]. Further, the values for the inhibition in experiment [2] and in experiment [3] were 30% and -4%, respectively. The outcome in experiment [5], in experiment [6], in experiment [7] and in experiment [8] was inactive.
For `CC1(C)N=C(N)NC(NOCCCCCCONC2=NC(C)(C)N=C(N)N2)=N1`, the figures for the growth inhibition in experiment [1] and in experiment [4] were 98% (active) and 95% (active), respectively. In addition, the inhibition was 34% in experiment [2] and -4% in experiment [3]. In addition, the outcome in experiment [5], in experiment [6], in experiment [7] and in experiment [8] was inactive.
Consider `O=c1cc(NCCCNCc2ccc(C(F)(F)F)c(F)c2)[nH]c2ccccc12`, for which the results for the growth inhibition in experiment [1] and in experiment [4] were 26% and 93% (active), respectively. In addition, the figures for the inhibition in experiment [2] and in experiment [3] were 5% and 4%, respectively. The outcome in experiment [5], in experiment [6], in experiment [7] and in experiment [8] was inactive.
`Clc1ccc(-c2cc(-c3csc(NCCN4CCOCC4)n3)on2)c(Cl)c1`: the growth inhibition in experiment [1] is 86% (active); in experiment [4] it was 97% (active). Besides, the inhibition was 39% in experiment [2] and -3% in experiment [3]. Also, the result in experiment [5], in experiment [6], in experiment [7] and in experiment [8] was inactive.
For the compound `Cc1[nH]n(-c2cccc(C(F)(F)F)c2)c(=O)c1-c1ccc(Cl)cc1`, the growth inhibition in experiment [1] was 25%; in experiment [4], 98% (active). The inhibition in experiment [2] was 7%; in experiment [3], -4%. For the same compound, the result in experiment [5], in experiment [6], in experiment [7] and in experiment [8] was inactive.
For the compound `COc1cccc2c(Oc3ccccc3C)ccnc12`, the growth inhibition was 45% in experiment [1] and 85% (active) in experiment [4]. For the same compound, the figures for the inhibition in experiment [2] and in experiment [3] were -7% and 4%, respectively. The result in experiment [5], in experiment [6], in experiment [7] and in experiment [8] was inactive.
Regarding `CCC(C)NCCC(c1ccccc1)c1ccccc1O` (stereo not given), the figures for the growth inhibition in experiment [1] and in experiment [4] were 74% (active) and 97% (active), respectively. In addition, the inhibition in experiment [2] and in experiment [3] was 4% in each case. In addition, the result in experiment [5], in experiment [6], in experiment [7] and in experiment [8] was inactive.
For the compound `Cc1nn(-c2ccccc2)c2sc(C(=O)N(CCCN(C)C)c3nc(-c4ccccc4)cs3)cc12`, the growth inhibition in experiment [1] is 36%; in experiment [4], 95% (active). Besides, the inhibition in experiment [2] was 99% (active); in experiment [3], -2%. For the same compound, the outcome in experiment [5], in experiment [6], in experiment [7] and in experiment [8] was inactive.
`c1cc(CNCCN2CCNCC2)cc(-c2ccc(-c3nc4ccccc4[nH]3)cc2)c1`: the figures for the growth inhibition in experiment [1] and in experiment [4] were 11% and 98% (active), respectively. Further, the results for the inhibition in experiment [2] and in experiment [3] were 3% and -3%, respectively. Moreover, the result in experiment [5], in experiment [6], in experiment [7] and in experiment [8] was inactive.
Consider `CCOC(=O)c1cnc2cc(N3CCCC3)c(Cl)cc2c1OCC`, for which the growth inhibition in experiment [1] and in experiment [4] was 97% (active) each time. In addition, the inhibition in experiment [2] is 0%; in experiment [3], -2%. Besides, the result in experiment [5], in experiment [6], in experiment [7] and in experiment [8] was inactive.
Turning to `CN1CCC(Oc2ccc(CN3CC[C@H](NC(=O)c4ccc(Cl)c(Cl)c4)C3)cc2Cl)C1` (stereo not given in full), the growth inhibition was 78% (active) in experiment [1] and 101% (active) in experiment [4]. For the same compound, the inhibition in experiment [2] was 68% (active); in experiment [3] it was 0%. Further, the result in experiment [5], in experiment [6], in experiment [7] and in experiment [8] was inactive.
Consider `COc1cc(C(=O)NC2CCN(Cc3ccccc3)CC2)ccc1-c1nc2c(Cl)cc(C(F)(F)F)cc2[nH]1`, for which the growth inhibition in experiment [1] is 56% (active); in experiment [4], 103% (active). Further, the inhibition was 7% in experiment [2] and 1% in experiment [3]. Moreover, the result in experiment [5], in experiment [6], in experiment [7] and in experiment [8] was inactive.
In the case of `O=C1OC(c2ccccc2)(c2ccccn2)CN1C1CCN(Cc2cccn2-c2ccc(Cl)cc2)CC1` (stereo not given), the results for the growth inhibition in experiment [1] and in experiment [4] were 98% (active) and 99% (active), respectively. Moreover, the inhibition was 21% in experiment [2] and -5% in experiment [3]. The outcome in experiment [5], in experiment [6], in experiment [7] and in experiment [8] was inactive.

The values above are taken from PubChem BioAssay.
